An excerpt weighted towards active compounds, which were near 3.9% of everything screened.
NTR1 agonist – agonists of human NTR1, primary screen, imaging, U2OS cells, beta-arrestin-GFP, high content | activation, % at 20 µM | Neurotensin receptor type 1 (Homo sapiens), P30989 | NTR1-U2OS beta-arrestin-GFP spot imaging, agonist mode | hit rate 0.17% among 330,000;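 active = activation at or above 40% of the spot to cytoplasm intensity ratio, with at least 20 cells analyzed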
Cardio protect – cardioprotection against H2O2-induced cell death, primary screen, uHTS, H9c2 cells, ATPLite luminescence. hit rate 0.63% among 360,000. H9c2 cardiomyocytes, H2O2 injury protection, 2 h. protection from H2O2 cell death, % at 20 µM;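 active = compounds giving at least 50% protection of heart cells from peroxide-induced death in the single-dose screen, raw or plate-pattern-corrected value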
SUMO HTRF inh – inhibitors of in vitro SUMOylation cascade, primary screen, biochemical, HTRF, uHTS; hit rate 0.36% among 290,000; inhibition, % at 35 µM; HTRF SUMOylation assay, SAE1/SAE2 + UBC9; AID 2006, 2009; in the data active = inhibition above about 50%, passing the limit was not always enough
Target sequence (P63279 whole entry, looked up): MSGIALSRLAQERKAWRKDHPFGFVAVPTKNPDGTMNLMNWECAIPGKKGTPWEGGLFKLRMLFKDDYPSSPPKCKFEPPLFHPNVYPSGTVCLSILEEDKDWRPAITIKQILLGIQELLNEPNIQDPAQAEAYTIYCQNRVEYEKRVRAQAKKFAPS
ALR H2O2 inh – inhibitors of human ALR sulfhydryl oxidase, primary screen, biochemical, H2O2 detection, HRP-luminol luminescence, single point | hit rate 3.8% among 290,000 | inhibition, % (concentration not given with the values) | FAD-linked sulfhydryl oxidase ALR (Homo sapiens), P55789 | AID 485317, 2010 | purified ALR, DTT oxidation;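 active = mean replicate inhibition above about 79%, with every replicate also reaching it, limit read from the data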
Target sequence (P55789 whole entry, looked up): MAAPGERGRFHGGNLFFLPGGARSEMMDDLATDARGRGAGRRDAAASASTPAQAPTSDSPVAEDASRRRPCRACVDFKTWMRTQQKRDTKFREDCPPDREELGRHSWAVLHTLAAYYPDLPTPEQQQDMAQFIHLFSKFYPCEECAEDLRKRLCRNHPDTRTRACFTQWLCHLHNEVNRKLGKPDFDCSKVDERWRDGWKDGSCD
Hits are given with their value; – = inactive; ? = inconclusive; · = no result given.

SMILES	NTR1 agonist	Cardio protect	SUMO HTRF inh	ALR H2O2 inh
Cc1cccc(N=c2oc3cc(O)ccc3cc2C(N)=O)c1	–	–	–	94.5
Cc1ccc2nsnc2c1S(=O)(=O)N(Cc1cc2cccc(C)c2[nH]c1=O)CC1CCCO1 (configuration not stated)	–	80.0	–	–
CCCCC(=O)NC(c1ccc(N(C)C)cc1)c1ccc2cccnc2c1O (configuration not stated)	–	–	–	–
Cc1nc(-c2cccc(S(=O)(=O)N3CC(C)OC(C)C3)c2)cs1 (configuration not stated)	–	–	–	98
CCCCOC(=O)C(NC(=O)c1ccccc1)=C(C)C	–	–	–	–
CC(=O)/C(=N/Nc1cccc(C)c1)N1CCOCC1	–	–	–	99.3
CCN(CC(=O)Nc1ccc(OC)cc1)C(=O)c1ccc(OCc2c(C)noc2C)cc1	·	–	·	·
Nc1nc(C2CCOCC2)cs1	–	–	–	–
CCN1C(=O)/C(=C2/Sc3ccccc3N2CC)S/C1=N\c1ncn[nH]1	–	–	–	98.2
CCc1cc(-c2n[nH]c(=S)n2-c2cccc(C)c2)cs1	–	–	–	84.9
COc1cc2c3nnc(-c4ccc(F)cc4)c-3cn(Cc3ccc(F)cc3)c2cc1OC	84.1	–	–	–
O=C(c1cn(-c2ccccc2)nc1-c1cccnc1)N1CCN(S(=O)(=O)c2ccc(Cl)cc2)CC1	·	–	·	·
O=C(CSC1=NNC(c2ccccn2)S1)Nc1ccccc1 (configuration not stated)	–	–	–	–
O=C(O)c1cccc(C(=O)O)c1	–	–	–	–
O=C(/C=C/C(=O)N1CCc2ccccc2C1)N1CCc2ccccc2C1	–	–	–	85.4
O=C(O)c1ccc(N/N=C/c2ccc(-c3ccccc3)cc2)cc1	·	–	–	·
COc1cc(/C=N/N=C2\CC3CCC2(C)C3(C)C)ccc1O (configuration not stated)	–	–	–	99
C/C(=N\OCC(=O)OCC(=O)Nc1cc(S(C)(=O)=O)ccc1Cl)c1ccc2c(c1)OCO2	–	–	·	–
COc1ccc(-c2nc(CS(=O)CC(=O)N3CCCC3)c(C)o2)cc1 (configuration not stated)	–	–	–	99.0
Cc1cc(C)nc(N/N=C/c2ccc(N3CCOCC3)cc2)n1	–	–	–	97
CC(Nc1ccc(Cl)cc1)c1cc(Cl)ccc1O (configuration not stated)	–	–	–	99
C=CCN(C(=O)CSc1nc2c(sc3ccccc32)c(=O)n1CCN(CC)CC)c1ccccc1	–	–	–	·
COc1cccc(N2CCN(Cc3ccco3)CC2)c1	–	–	–	86.8
Cc1ccc(CCC(=O)Nc2ncc(Cc3cccc(Cl)c3Cl)s2)o1	–	–	–	–
O=S1(=O)CCN(Cc2ccc(F)cc2)CC1	–	–	–	–
SMILES	NTR1 agonist	Cardio protect	SUMO HTRF inh	ALR H2O2 inh
O=C(N/N=C/c1ccc([N+](=O)[O-])o1)c1cc(-c2ccc(-c3ccccc3)cc2)nc2ccccc12	–	–	62	–
COc1ccc(S(=O)(=O)N(CCCN2CCCC2=O)Cc2cc3cc(C)c(C)cc3[nH]c2=O)cc1	·	46.8	–	·
O=S(=O)(/N=C(\Sc1ccccc1)c1ccccc1)c1ccc(Cl)cc1	–	–	–	–
O=C(N/N=C/c1cc([N+](=O)[O-])ccc1O)NC12CC3CC(CC(C3)C1)C2	–	–	–	–
OCc1ccccc1SSc1ccccc1CO	–	–	·	98.1
COc1ccccc1NC(=O)N(C)C[C@@H]1OCc2cnnn2CCCC(=O)N([C@H](C)CO)C[C@H]1C	·	–	·	·
COc1ccccc1NC(=O)CN1CCN(CC(=O)Nc2ccc3c(c2)OCO3)CC1	–	–	–	–
O=C(NCc1cccnc1)C(=O)NCC(c1ccco1)N1CCN(c2ccc(F)cc2)CC1 (configuration not stated)	–	–	–	85.8
CN(C)S(=O)(=O)c1cc(NC(=O)CN2CCN(c3ccccc3O)CC2)ccc1Cl	–	–	–	98.2
Cc1cc(C)nc(N/N=C/C2=C(N3CCOCC3)C(=C\c3ccc(Cl)cc3)/CC2)n1	–	–	–	98
Cc1ccc(CN2C(=O)CCC2C(=O)N2CCN(c3ccccc3)CC2)cc1 (configuration not stated)	–	–	–	?
COc1cc(NC(=O)c2ccc(-c3cccnc3)c3ccoc23)cc(OC)c1OC	·	–	·	·
O=C(Nc1ccc(S(=O)(=O)Nc2ncccn2)cc1)c1ccc(S(=O)(=O)N2CCCC2)cc1	–	–	–	96.1
